# Activity calls are given as the source filed them. Entries that show only a call come without a potency. Unless noted, the call rests on the fitted dose curve; in most records, active means well fitted curve in the direction sought with a large enough effect in the repeat runs; inconclusive means weak or mixed curves; inactive means no such curve, though single readings can be large; an effect the other way counts as inactive or inconclusive.
# Legend:
# [1] = qHTS assay for small molecule disruptors of the mitochondrial membrane potential (AID 720635); further: potency means the concentration at half of the fitted maximal effect
# How it was run: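 Mitochondrial membrane potential tracked with Mito-MPS dye, red aggregates (ex 540/em 590 nm) against green monomers (ex 490/em 535 nm). Compound treatment 1 hr at 37C, dye 30 min in HepG2.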
# [2] = qHTS assay to test for compound auto fluorescence at 535 nm (green) in HepG2 cells (AID 720675)
# [3] = qHTS assay to test for compound auto fluorescence at 460 nm (blue) in HEK293 cell free culture (AID 720681)
# How it was run: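 Blue fluorescence (Ex 405/Em 460 nm, triamterene-equivalent) was read immediately after pin transfer of compound or DMSO into medium (DMEM, 10% FBS) without cells.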
# [4] = qHTS assay to test for compound auto fluorescence at 535 nm (green) in HepG2 cell free culture (AID 720686)
# [5] = target: Glucocorticoid receptor (Homo sapiens) (UniProt P04150); test: qHTS assay to identify small molecule agonists of the glucocorticoid receptor (GR) signaling pathway (AID 720691; active means well fitted activation curve with a large enough effect in the signal ratio in the repeat runs, not every such curve was filed as active; inconclusive means weak or mixed curves, or effect the other way; inactive means no such curve, though single readings can be large or run the other way; the % refers to the signal ratio)
# Sequence of Glucocorticoid receptor (Homo sapiens) (P04150 whole entry, looked up): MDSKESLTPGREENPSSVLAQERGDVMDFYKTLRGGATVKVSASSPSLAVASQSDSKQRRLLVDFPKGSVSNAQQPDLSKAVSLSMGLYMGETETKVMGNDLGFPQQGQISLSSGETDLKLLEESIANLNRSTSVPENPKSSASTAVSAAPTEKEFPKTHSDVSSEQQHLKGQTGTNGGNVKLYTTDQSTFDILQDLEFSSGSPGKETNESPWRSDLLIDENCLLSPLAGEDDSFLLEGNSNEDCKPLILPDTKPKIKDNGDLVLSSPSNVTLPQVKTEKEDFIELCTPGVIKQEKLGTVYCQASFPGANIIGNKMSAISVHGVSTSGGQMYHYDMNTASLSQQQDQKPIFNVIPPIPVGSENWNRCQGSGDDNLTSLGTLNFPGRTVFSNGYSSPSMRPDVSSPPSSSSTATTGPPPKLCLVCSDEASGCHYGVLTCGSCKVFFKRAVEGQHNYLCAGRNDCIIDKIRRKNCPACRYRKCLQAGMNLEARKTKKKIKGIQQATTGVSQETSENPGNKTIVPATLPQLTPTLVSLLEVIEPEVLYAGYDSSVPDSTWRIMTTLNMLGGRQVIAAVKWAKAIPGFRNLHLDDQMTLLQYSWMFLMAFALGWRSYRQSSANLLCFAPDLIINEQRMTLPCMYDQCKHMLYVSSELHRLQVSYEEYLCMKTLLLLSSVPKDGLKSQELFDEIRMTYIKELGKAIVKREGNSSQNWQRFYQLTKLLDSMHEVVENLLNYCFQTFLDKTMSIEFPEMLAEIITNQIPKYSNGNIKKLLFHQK
# How it was run: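 GR-bla HeLa cells carrying a GRE-driven beta-lactamase reporter, exposed to compounds for 18 h at 37 C. Reporter activation read as fluorescence after 2 h with LiveBLAzer B/G FRET substrate at room temperature.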
# [6] = qHTS assay to identify small molecule antagonists of the glucocorticoid receptor (GR) signaling pathway - cell viability counter screen (AID 720693); further: nearly all actives have a fitted effect of over 55% in size; further: potency means the concentration at half of the fitted maximal effect
# [7] = qHTS assay for identifying genotoxic compounds that show differential cytotoxicity against isogenic chicken DT40 cell lines with known DNA damage response pathways - wild type cell line (AID 743012); further: nearly all actives have a fitted effect of over 60% in size; further: potency means the concentration at half of the fitted maximal effect
# How it was run: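 Wild-type DT40 cells (300/well) exposed to compounds for 40 hours at 37 C/5% CO2. Viability read by CellTiter-Glo luminescence after 30 min at room temperature.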
# [8] = qHTS assay to identify small molecule antagonists of the androgen receptor (AR) signaling pathway - cell viability counter screen (AID 743033; further: nearly all actives have a fitted effect of over 45% in size; further: potency means the concentration at half of the fitted maximal effect)
# [9] = qHTS assay to identify small molecule antagonists of the thyroid receptor (TR) signaling pathway - cell viability counter screen (AID 743064); further: nearly all actives have a fitted effect of over 50% in size; further: potency means the concentration at half of the fitted maximal effect
# How it was run: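 In rat pituitary GH3.TRE-Luc reporter cells co-exposed to compound and 1 nM T3 for 23.5 h, cytotoxicity was assessed with CellTiter-Fluor in the same wells, read by fluorescence.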
# [10] = qHTS assay to identify small molecule antagonists of the thyroid receptor (TR) signaling pathway (AID 743065); further: nearly all actives have a fitted effect of over 55% in size; further: potency means the concentration at half of the fitted maximal effect
# How it was run: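 Antagonism measured as loss of luciferase signal in GH3 cells stably carrying a TRE-luciferase reporter, co-treated with compound and T3 (1 nM final) for 23.5 h at 37 C. Viability was read in the same well by CellTiter-Fluor.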
# [11] = qHTS assay to identify small molecule antagonists of the estrogen receptor alpha (ER-alpha) signaling pathway - cell viability counter screen (AID 743074; calls by dose curve;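 further: HEK293 cells carrying ER-alpha-UAS-bla reporter stimulated with 17beta-estradiol; nearly all actives have a fitted effect of over 45% in size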; further: potency means the concentration at half of the fitted maximal effect)
# [12] = target: Estrogen receptor (Homo sapiens) (UniProt P03372); test: qHTS assay to identify small molecule agonists of the estrogen receptor alpha (ER-alpha) signaling pathway (AID 743075; calls by dose curve;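 further: HEK293 GripTite cells with ER-alpha and UAS-driven beta-lactamase reporter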; further: potency means the concentration at half of the fitted maximal effect)
# Sequence of Estrogen receptor (Homo sapiens) (P03372 whole entry, looked up): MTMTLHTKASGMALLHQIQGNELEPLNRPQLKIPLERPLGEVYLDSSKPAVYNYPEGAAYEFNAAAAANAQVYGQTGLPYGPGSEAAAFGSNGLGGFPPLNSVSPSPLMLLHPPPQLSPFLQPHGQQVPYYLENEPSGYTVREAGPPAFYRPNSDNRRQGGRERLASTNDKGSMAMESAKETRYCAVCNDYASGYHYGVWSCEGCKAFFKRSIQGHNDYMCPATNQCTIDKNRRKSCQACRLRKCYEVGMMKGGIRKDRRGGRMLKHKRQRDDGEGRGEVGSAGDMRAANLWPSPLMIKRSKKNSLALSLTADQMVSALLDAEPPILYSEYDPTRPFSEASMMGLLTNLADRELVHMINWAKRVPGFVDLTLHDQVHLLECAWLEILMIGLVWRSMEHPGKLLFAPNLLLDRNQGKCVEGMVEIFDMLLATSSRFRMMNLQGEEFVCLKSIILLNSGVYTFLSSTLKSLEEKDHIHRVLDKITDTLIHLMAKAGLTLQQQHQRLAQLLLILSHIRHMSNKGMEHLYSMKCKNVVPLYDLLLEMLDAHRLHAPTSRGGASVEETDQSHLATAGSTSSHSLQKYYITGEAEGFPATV
# [13] = qHTS assay to identify small molecule antagonists of the estrogen receptor alpha (ER-alpha) signaling pathway using the BG1 cell line (AID 743080; calls by dose curve;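 further: BG1 cells stimulated with 17beta-estradiol alongside compound; nearly all actives have a fitted effect of over 25% in size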; further: potency means the concentration at half of the fitted maximal effect)
# How it was run: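 BG1-Luc-4E2 cells (endogenous full-length ER-alpha, stable 4×ERE-luciferase) were starved 5 days in phenol-red-free medium with 10% charcoal-stripped FBS, plated 24 h, then given compound plus 17beta-estradiol for 21.5 h at 37 C; ONE-Glo luminescence read after 30 min.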
# [14] = target: Nuclear receptor subfamily 1 group I member 2 (Homo sapiens) (UniProt O75469); test: CYP3A4 induction through human pregnane X receptor (PXR) by small molecules, qHTS assay (AID 1346984); further: nearly all actives have a fitted effect of over 40% in size
# How it was run: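 DPX-2 HepG2 cells carrying a PXR response element and CYP3A4-promoter luciferase construct, treated with compounds 24 hr at 37C. Then P450-Glo CYP3A4 Luciferin-IPA substrate (3uM final) for 3 hr at 37C, One-Glo added, luminescence read.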
# [15] = qHTS assay for identifying genotoxic compounds that show differential cytotoxicity against isogenic chicken DT40 cell lines with known DNA damage response pathways - Rev3 mutant cell line (AID 743014); further: nearly all actives have a fitted effect of over 55% in size; further: potency means the concentration at half of the fitted maximal effect
# [16] = qHTS assay to identify small molecule antagonists of the androgen receptor (AR) signaling pathway using the MDA cell line - cell viability counter screen (AID 743041; further: nearly all actives have a fitted effect of over 45% in size; further: potency means the concentration at half of the fitted maximal effect)
# How it was run: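 R1881-driven MDA-kb2 AR-luc cells, 3,000/well, were dosed with library compounds for 16 h; cell health came from CellTiter-Fluor fluorescence in the reporter wells.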
# [17] = system: thyroid hormone receptor (rat, GH3 cells); test: qHTS assay to identify small molecule agonists of the thyroid receptor (TR) signaling pathway (AID 743066; calls by dose curve)
# [18] = target: Estrogen receptor (Homo sapiens) (UniProt P03372); test: qHTS assay to identify small molecule agonists of the estrogen receptor alpha (ER-alpha) signaling pathway using the BG1 cell line (AID 743079); further: nearly all actives have a fitted effect of over 20% in size; further: potency means the concentration at half of the fitted maximal effect
# [19] = qHTS assay to identify small molecule that activate the aryl hydrocarbon receptor (AhR) signaling pathway - cell viability counter screen (AID 743086); further: nearly all actives have a fitted effect of over 45% in size; further: potency means the concentration at half of the fitted maximal effect
# How it was run: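 Cytotoxicity counter screen: CellTiter-Fluor signal (30 min, 37 C) in 4000 HepG2 cells/well carrying the DRE-luciferase reporter, following 24 h compound exposure at 37 C.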
# [20] = target: Peroxisome proliferator-activated receptor gamma (Homo sapiens) (UniProt P37231); test: qHTS assay to identify small molecule agonists of the peroxisome proliferator-activated receptor gamma (PPARg) signaling pathway (AID 743094; active means well fitted activation curve with a large enough effect in the signal ratio in the repeat runs, not every such curve was filed as active; inconclusive means weak or mixed curves, or effect the other way; inactive means no such curve, though single readings can be large or run the other way; the % refers to the signal ratio)
# Sequence of Peroxisome proliferator-activated receptor gamma (Homo sapiens) (P37231 whole entry, looked up): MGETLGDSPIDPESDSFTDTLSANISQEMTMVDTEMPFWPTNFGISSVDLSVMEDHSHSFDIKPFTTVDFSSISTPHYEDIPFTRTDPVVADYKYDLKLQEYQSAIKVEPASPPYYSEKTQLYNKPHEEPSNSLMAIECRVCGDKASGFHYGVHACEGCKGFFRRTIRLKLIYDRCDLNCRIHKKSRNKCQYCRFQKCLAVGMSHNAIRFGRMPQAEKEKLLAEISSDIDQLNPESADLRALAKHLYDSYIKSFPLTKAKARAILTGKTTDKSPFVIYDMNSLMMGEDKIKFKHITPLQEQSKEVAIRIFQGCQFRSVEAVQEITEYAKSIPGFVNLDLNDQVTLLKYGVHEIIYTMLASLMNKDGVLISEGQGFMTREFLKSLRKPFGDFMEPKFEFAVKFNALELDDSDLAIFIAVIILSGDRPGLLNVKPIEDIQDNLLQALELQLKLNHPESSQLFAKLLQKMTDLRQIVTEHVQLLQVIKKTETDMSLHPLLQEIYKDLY
# How it was run: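 GeneBLAzer PPARg UAS-bla HEK293H cells were plated, rested 5 h, then exposed to compounds for 17 h at 37C. Beta-lactamase activity was read by LiveBLAzer B/G FRET substrate fluorescence after 1 h at room temperature.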
Compound,Potency [1],Potency [2],Potency [3],Potency [4],Potency [5],Potency [6],Potency [7],Potency [8],Potency [9],Potency [10],Potency [11],Potency [12],Potency [13],Potency [14],Potency [15],Potency [16],Potency [17],Potency [18],Potency [19],Potency [20]
COC(COC(N)=O)C1=C(N2CC2)C(=O)C(C)=C(N2CC2)C1=O (centres undefined),inactive,inactive,inactive,inactive,inactive,1.9 µM (active),0.0042 µM (active),inactive,0.841 µM (active),0.168 µM (active),13.4 µM (active),inactive,0.531 µM (active),inactive,–,–,–,–,–,–
C[C@@H]1[C@H](O)[C@@H](C)/C=C/C=C/CC/C=C/C=C/C=C/C=C/[C@H](O[C@H]2O[C@@H](C)[C@H](O)[C@@H](N)[C@H]2O)CC2O[C@](O)(C[C@@H](O)[C@H](O)CC[C@@H](O)C[C@@H](O)C[C@@H](O)CC(=O)O[C@H]1C)C[C@H](O)[C@H]2C(=O)O,–,–,inactive,–,–,inactive,inactive,inactive,inactive,–,inactive,inactive,inactive,–,inactive,inactive,inactive,inactive,inactive,inactive
C[C@@H](N)C(=O)c1ccccc1,inactive,–,inactive,–,inactive,inactive,inactive,inactive,–,inactive,–,inactive,inactive,–,inactive,inactive,inactive,inactive,inactive,inactive
CNc1ccc(C(=O)CC(O)CCC(C)C2OC(=O)CC(O)CC(=O)CC(O)CC(O)CC(O)CC(O)CC3(O)CC(O)C(C(=O)OC)C(CC(O[C@@H]4O[C@H](C)[C@@H](O)[C@H](N)[C@@H]4O)/C=C/C=C/C=C/C=C/C=C/C=C/C=C/C2C)O3)cc1 (some centres undefined),16.8 µM (active),inactive,–,inactive,inactive,inactive,–,inactive,–,–,inactive,inactive,inactive,inactive,–,inactive,inactive,inactive,inactive,–
C[C@]12CCC(=O)C[C@@H]1CC[C@@H]1[C@@H]2CC[C@@]2(C)[C@H]1CC[C@]2(C)O,–,inactive,–,inactive,inactive,inactive,inactive,inactive,inactive,–,inactive,477 nM [inconclusive] (active),inactive,–,inactive,–,inactive,150 nM (active),inactive,inactive
COC(=O)[C@]12CCC(C)(C)C[C@H]1[C@H]1C(=O)C=C3[C@@]4(C)C=C(C#N)C(=O)C(C)(C)[C@@H]4CC[C@@]3(C)[C@]1(C)CC2,3.76 µM (active),inactive,–,inactive,–,1.07 µM (active),–,4.25 µM (active),–,0.473 µM (active),3.38 µM (active),3010 nM [inconclusive] (active),–,–,–,6.68 µM (active),–,–,3.76 µM (active),–
CCNC1(c2cccs2)CCCCC1=O (centres undefined),–,inactive,inactive,inactive,inactive,inactive,inactive,inactive,–,inactive,inactive,inactive,inactive,–,inactive,–,inactive,inactive,inactive,inactive
C1CN(P2(N3CC3)=NP(N3CC3)(N3CC3)=NP(N3CC3)(N3CC3)=N2)CCO1 (centres undefined),inactive,inactive,inactive,inactive,–,–,3.76 µM (active),inactive,–,inactive,–,inactive,inactive,–,0.168 µM (active),–,inactive,inactive,inactive,inactive
N#CC1(N2CCCCC2)CCCCC1,inactive,inactive,inactive,–,inactive,inactive,inactive,inactive,inactive,–,inactive,inactive,inactive,inactive,inactive,inactive,inactive,inactive,inactive,inactive
O=C1CCO1,inactive,inactive,inactive,inactive,inactive,inactive,inactive,inactive,inactive,inactive,–,inactive,inactive,inactive,inactive,inactive,inactive,inactive,inactive,inactive
CC(C)C[C@H]1C(=O)N2CCC[C@H]2[C@]2(O)O[C@](NC(=O)[C@@H]3C[C@@H]4c5cccc6[nH]cc(c56)C[C@H]4N(C)C3)(C(C)C)C(=O)N12,inactive,inactive,inactive,inactive,–,–,29.8 µM (active),inactive,29.8 µM (active),29.8 µM (active),inactive,inactive,inactive,–,23.7 µM (active),inactive,inactive,inactive,–,–
COc1ccc(OC)c(C[C@H](C)N)c1,inactive,inactive,–,inactive,–,inactive,inactive,inactive,–,–,–,inactive,inactive,–,inactive,–,–,inactive,inactive,inactive
CNC(C)CC1CCCCC1 (centres undefined),–,–,inactive,inactive,inactive,inactive,–,–,inactive,inactive,inactive,inactive,inactive,–,–,inactive,inactive,inactive,inactive,inactive
CCN(CC)/[N+]([O-])=N/O,–,–,inactive,inactive,inactive,inactive,–,–,–,inactive,inactive,–,–,–,–,inactive,inactive,–,inactive,–
C[N+]1(C)[C@@H]2CC[C@H]1CC(OC(=O)c1c[nH]c3ccccc13)C2 (some centres undefined),inactive,inactive,inactive,inactive,inactive,inactive,inactive,inactive,inactive,inactive,inactive,inactive,inactive,inactive,–,inactive,inactive,inactive,inactive,inactive
CO[C@H]1[C@@H](O)C[C@H](O[C@H]2[C@@H](O)C[C@H](O[C@H]3[C@@H](O)C[C@H](O[C@H]4CC[C@@]5(C)[C@H](CC[C@@H]6[C@@H]5C[C@@H](O)[C@]5(C)[C@@H](C7=CC(=O)OC7)CC[C@]65O)C4)O[C@@H]3C)O[C@@H]2C)O[C@@H]1C,0.699 µM (active),–,inactive,inactive,–,0.756 µM (active),0.531 µM (active),–,inactive,inactive,–,inactive,–,inactive,0.668 µM (active),–,inactive,–,–,–
CCCCCc1cc(O)c2c(c1)OC(C)(C)c1ccc(C)cc1-2,1.68 µM (active),–,–,inactive,–,–,9.44 µM (active),inactive,13.3 µM (active),13.3 µM (active),23.9 µM (active),–,29.8 µM (active),–,11.9 µM (active),–,–,–,–,–
CC(=O)OCC(=O)[C@H]1CC[C@H]2[C@@H]3CC[C@H]4C[C@H](O)CC[C@]4(C)[C@H]3C(=O)C[C@]12C,inactive,inactive,inactive,inactive,inactive,inactive,inactive,inactive,–,inactive,inactive,inactive,inactive,inactive,inactive,inactive,inactive,inactive,inactive,–
COc1ccc2c(c1)C13CCCC[C@@H]1C(C2)N(C)CC3 (some centres undefined),inactive,inactive,–,inactive,inactive,–,–,inactive,–,–,inactive,inactive,inactive,inactive,–,inactive,inactive,inactive,inactive,inactive
CCOC(=O)C1(c2ccccc2)CCCN(C)CC1 (centres undefined),inactive,–,–,inactive,inactive,inactive,inactive,inactive,inactive,inactive,inactive,inactive,inactive,–,inactive,inactive,inactive,inactive,inactive,inactive
O=c1c2ccccc2[se]n1-c1ccccc1,22.1 µM (active),inactive,inactive,inactive,inactive,inactive,5.31 µM (active),–,–,23.7 µM (active),–,inactive,–,–,8.41 µM (active),–,–,–,–,–
C[C@@H]1[C@@H]2Cc3ccc(O)cc3[C@@]1(C)CCN2CCc1ccccc1,inactive,inactive,–,–,inactive,inactive,3.81 µM (active),–,60.4 µM (active),53.8 µM (active),inactive,inactive,–,–,9.57 µM (active),–,–,–,–,–
C[C@]12CC[C@H]3[C@@H](CCC4=CC(=O)CC[C@@]43C)[C@@H]1CC[C@H]2O,–,inactive,–,inactive,–,–,23.7 µM (active),inactive,–,–,inactive,–,–,inactive,–,inactive,inactive,–,inactive,inactive
COC(=O)[C@@H]1[C@H]2CC[C@@H](C[C@H]1OC(=O)c1ccccc1)N2C,inactive,inactive,inactive,inactive,–,inactive,inactive,inactive,inactive,inactive,inactive,inactive,inactive,inactive,inactive,inactive,inactive,inactive,inactive,inactive
CN=C1CN(O)C(c2ccccc2)=c2cc(Cl)ccc2=N1,–,inactive,inactive,inactive,inactive,–,inactive,inactive,inactive,inactive,inactive,inactive,inactive,inactive,inactive,inactive,inactive,inactive,inactive,inactive
OC(c1ccccc1)(c1ccccc1)C1CN2CCC1CC2 (centres undefined),–,inactive,inactive,–,inactive,inactive,26.6 µM (active),inactive,–,–,inactive,inactive,inactive,inactive,–,inactive,inactive,inactive,inactive,inactive

# Reference: PubChem BioAssay (Tox21)
